For orientation: AC50 means the concentration giving half of the maximal activity seen.

Records with an inconclusive call do not appear. Activity calls are given as the source filed them. How the source made its calls: active means hit-call score of the fitted dose curve at least 0.9, where 1 is the maximum; inconclusive means response in the unintended direction; inactive means score below 0.9.

The assay in a line: ACEA_ER_AUC_viability: ACEA Biosciences xCELLigence Real-Time Cell Analysis on Estrogen Receptor Agonism for Viability (AID 2283782).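 Further: continuous compound exposure with impedance area under curve over 80 h; hit means loss of impedance signal meaning reduced cell growth or viability.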 The method, boiled down: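 T-47D human breast cells in phenol red-free RPMI1640 with 10% charcoal-stripped FBS were dosed with an 8-point 1:4 dilution series from 100 uM top final concentration, in duplicate. Impedance-based growth was followed for 80 h; AUC analysed versus DMSO.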
Regarding `CC1(C)CCC[C@]2(C)[C@H]3CC(=O)O[C@]3(C)CC[C@@H]12`, the compound was called inactive.
For `CC/C=C\CCOC(=O)c1ccccc1O`, the AC50 is 72.7 µM (active).
With `CCCCc1ccc(Cl)cc1`, the result was inactive.
The same measure, in the same setting: as for `CO[Si](CCCS)(OC)OC`, the entry is “inactive”; as for `CCOB(OCC)OCC`, “inactive”.
Consider `C=CC(=O)OCCCCCCOC(=O)C=C`, for which the half-maximal activity concentration (AC50) is 85.3 µM (active).
As for `CCOC(=O)OC(=O)OCC`, the compound was called inactive.
On to `Cc1cc(C)n(CO)n1`, for which the compound was called inactive.
In the case of `CCC(C)c1ccccc1` (centres undefined), the compound was called inactive.
Same read-out and setting: next, `CC(=O)CC(=O)Nc1ccccc1C`: “inactive”; `CCc1occc(=O)c1O`: “inactive”; `OCCCc1ccccc1`: “inactive”.
Still for that read-out and setting: next, `COC(=O)C=Cc1ccccc1`: “inactive”; `CCCCCCCCCCCCCc1ccccc1`: “inactive”.
With `COC(=O)c1ccc(C(=O)OC)c(C(=O)OC)c1`, the AC50 is 69.6 µM (active).
As to `CC1=CP(=O)(c2ccccc2)CC1` (centres undefined), the compound was called inactive.
For the compound `C=CCCCCCCCCO`, the half-maximal activity concentration (AC50) is 50 µM (active).
On to `CC1=CC(C)C(C=O)CC1` (centres undefined), for which the outcome was inactive.
The same measure, in the same setting: as for `CC(C)C(=O)OCCc1ccccc1`, the entry is “inactive”.
`Nc1ccc(O)c([N+](=O)[O-])c1`: the AC50 is 85.7 µM (active).
On the same count and under the same terms, as for `CCC1(C)C(=O)N(Cl)C(=O)N1Cl` (centres undefined), the figure is 81.4 µM (active).
`CC=C(C)C(C)=O`: the compound was classed as inactive.
With `C=CC(C)(O)CC/C=C(\C)CC` (centres undefined), the concentration at half-maximal activity (AC50) is 50 µM (active).
Consider `CC(CC(C)C)=NO`, for which the compound was called inactive.
For the compound `CC(C)C(=O)OCCOc1ccccc1`, the compound was called inactive.
As to `Cc1ccc2c(c1)CCCN2`, the compound was called inactive.
The same measure, in the same setting: as for `Fc1ccc(Br)cc1`, the entry is “inactive”.
On the same count and under the same terms, as for `O=C(O)C1CCC(C(=O)O)CC1` (centres undefined), the entry is “inactive”.
As to `CC1=C(O)C(=O)C(C)O1` (centres undefined), the AC50 was 66.8 µM (active).
Turning to `CC(C)=CCl`, the call was inactive.
Consider `CCCCC1CCC(=O)O1` (centres undefined), for which the AC50 was 60.6 µM (active).
The same measure, in the same setting: as for `COC(OC)(C(=O)c1ccccc1)c1ccccc1`, the figure is 64 µM (active).
`N#CC1(N)CCCCC1`: the outcome was inactive.
Still for that read-out and setting: as for `CC(=O)CCC=C(C)C`, the entry is “inactive”.
